In PubChem BioAssay (EPA / NIEHS):
Results filed as inconclusive are left out. The source made the active and inactive calls. The calls were made as follows, unless noted: active = hit-call score of the fitted dose curve at least 0.9, where 1 is the maximum; inactive = score below 0.9.

Legend:
[1] = ATG_M_32_TRANS: Attagene TRANS-FACTORIAL HepG2 Assay for M32 Transcription Factor (Internal Marker) (AID 2282984; active = hit-call score of the fitted dose curve at least 0.9, where 1 is the maximum;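 also: transcript level of a background control reporter unit measured by RT-PCR and capillary electrophoresis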); details: HepG2 Attagene TRANS M32 internal marker reporter
Outline: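 After 24 h dosing of transfected HepG2 cells, total RNA was reverse-transcribed, reporter sequences PCR-amplified, 6-FAM labelled by primer extension and HpaI-digested before capillary electrophoresis. Signal increase over DMSO was fitted.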

[2] = molecular target: Nuclear receptor subfamily 4 group A member 2 (Homo sapiens) (UniProt P43354); experiment: ATG_NURR1_TRANS: Attagene TRANS-FACTORIAL HepG2 Assay for human Nuclear Receptor Related Protein 1 (NURR1) (AID 2282985; active = hit-call score of the fitted dose curve at least 0.9, where 1 is the maximum); details: HepG2 Attagene TRANS reporter, mRNA readout
Outline: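 Chimeric NR-Gal4 fusion activity measured in HepG2 after 24 h treatment. Reporter transcripts detected by RT-PCR and capillary electrophoresis fluorescence; positive-direction curve fitting against DMSO.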

[3] = molecular target: Nuclear respiratory factor 1 (Homo sapiens) (UniProt Q16656); experiment: ATG_NRF1_CIS: Attagene CIS-FACTORIAL HepG2 Assay for human Nuclear Respiratory Factor 1 (NRF1) Orphan Gene (AID 2282987); details: HepG2 NRF1 cis-element reporter, Attagene multiplex; actives raise or lower the signal
Outline: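 Measured: fluorescent reporter-specific RT-PCR products from transfected HepG2 cells, separated by capillary electrophoresis. Exposure lasted 24 h. Analysis used bidirectional curve fitting with DMSO as negative control.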

[4] = ATG_NFI_CIS: Attagene CIS-FACTORIAL HepG2 Assay for human Nuclear Factor I (NFI) (AID 2282989); details: HepG2 cis-regulatory reporter, NFI response element transcription; actives raise or lower the signal
Outline: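 Reporter transcripts were measured by RT-PCR with fluorescent primer extension and capillary electrophoresis 24 h post-treatment. HepG2 cells carried transiently transfected cis-regulated reporter constructs reporting endogenous factor activity; gain or loss fitted against DMSO baseline.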

[5] = molecular target: Myc proto-oncogene protein (Homo sapiens) (UniProt P01106); experiment: ATG_Myc_CIS: Attagene CIS-FACTORIAL HepG2 Assay for human Myelocytomatosis (Myc) Proto-Oncogene Transcription Factor (AID 2282990); details: HepG2, Attagene cis-reporter transcription factor activity; actives raise or lower the signal
Outline: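 Multiplexed cis-reporter transcription in HepG2 cells after 24 h chemical treatment. Reporter mRNA measured by RT-PCR and capillary electrophoresis fluorescence; activity fitted bidirectionally against DMSO control.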

[6] = ATG_NF_kB_CIS: Attagene CIS-FACTORIAL HepG2 Assay for human Nuclear Factor Kappa B (NF-kB) (AID 2282991); details: HepG2 Attagene cis-factorial NF-kB reporter mRNA; actives raise or lower the signal
Outline: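 Fluorescence of labelled RT-PCR products separated by capillary electrophoresis gives reporter mRNA levels from transfected HepG2 cells exposed 24 h; values are fitted in both directions relative to DMSO.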

[7] = ATG_NRF2_ARE_CIS: Attagene CIS-FACTORIAL HepG2 Assay for human Nuclear Factor Erythroid 2 Related Factor 2 (NFR2) response to Antioxidant Response Elements (ARE) (AID 2282992); details: HepG2 Attagene ARE/NRF2 reporter, transcription factor activity; actives raise or lower the signal
Outline: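 Using transiently transfected HepG2 cells exposed for 24 h, reporter mRNA levels were determined by RT-PCR with fluorescent primer extension and capillary electrophoresis, analysed for gain or loss of signal against DMSO.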

[8] = ATG_Oct_MLP_CIS: Attagene CIS-FACTORIAL HepG2 Assay for human Octamer-Binding Transcription Factor (Oct) (AID 2282993); details: HepG2 Attagene cis-factorial Oct reporter, mRNA; actives raise or lower the signal
Outline: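 Readout is reporter transcript level from RT-PCR with fluorescent primer extension and capillary electrophoresis, fitted in both directions against DMSO. Transfected HepG2 reporter units report endogenous factor activity after 24 h dosing.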

[9] = molecular target: Cellular tumor antigen p53 (Homo sapiens) (UniProt P04637); experiment: ATG_p53_CIS: Attagene CIS-FACTORIAL HepG2 Assay for human p53 Transcription Factor (AID 2282994); details: HepG2 p53 cis-element reporter, Attagene mRNA; actives raise or lower the signal
Outline: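 In HepG2 cells, reporter transcription units under cis-regulatory promoters were transiently introduced. Following 24 h treatment, RNA was processed to labelled, digested cDNA fragments read by capillary electrophoresis; fitting was bidirectional versus DMSO.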

[10] = molecular target: human Peroxisome Proliferator-activated Receptor alpha (PPARa), PPARA (gene 5465) (UniProt Q07869); experiment: ATG_PPARa_TRANS: Attagene TRANS-FACTORIAL HepG2 Assay for human Peroxisome Proliferator-activated Receptor alpha (PPARa) (AID 2283001; active = hit-call score of the fitted dose curve at least 0.9, where 1 is the maximum)
Outline: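 Cells (HepG2) are transfected with multiple reporter transcription units, exposed to chemical for 24 h, then total RNA is reverse-transcribed and amplified. Labelled products are quantified by capillary electrophoresis; induction is referenced to DMSO.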

[11] = molecular target: Transcriptional activator Myb (Homo sapiens) (UniProt P10242); experiment: ATG_Myb_CIS: Attagene CIS-FACTORIAL HepG2 Assay for human Myeloblastosis (Myb) Proto-Oncogene Transcription Factor (AID 2282986); details: HepG2 Attagene CIS-FACTORIAL Myb reporter transcription; actives raise or lower the signal
Outline: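 After 24 h of compound dosing, total RNA from transfected HepG2 cells is reverse-transcribed and the reporter sequences amplified, labeled and separated by capillary electrophoresis. Values come from bidirectional fitting against DMSO.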

[12] = molecular target: human Peroxisome Proliferator-activated Receptor delta (PPARd), PPARD (gene 5467) (UniProt Q03181); experiment: ATG_PPARd_TRANS: Attagene TRANS-FACTORIAL HepG2 Assay for human Peroxisome Proliferator-activated Receptor delta (PPARd) (AID 2283002; active = hit-call score of the fitted dose curve at least 0.9, where 1 is the maximum)
Outline: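 Multiplexed trans-activation format: HepG2 liver cells expressing exogenous NR-Gal4 chimeras and GAL4-UAS reporters were exposed for 24 h. Reporter mRNA was detected by RT-PCR with capillary electrophoresis fluorescence; activity fitted as gain of signal relative to DMSO.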

[13] = molecular target: human Retinoic Acid Receptor beta (RARb), RARB (gene 5915) (UniProt P10826); experiment: ATG_RARb_TRANS: Attagene TRANS-FACTORIAL HepG2 Assay for human Retinoic Acid Receptor beta (AID 2283004; active = hit-call score of the fitted dose curve at least 0.9, where 1 is the maximum)
Outline: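 Readout is reporter mRNA induction: RNA reverse-transcribed, PCR-amplified, FAM-labelled, HpaI-cut and resolved by capillary electrophoresis. Transiently transfected HepG2 cells carrying exogenous NR–Gal4 chimeras were dosed for 24 h; activity fitted upward relative to DMSO.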

[14] = BSK_3C_TissueFactor: BioMAP Diversity Plus: 3C Assay for Tissue Factor Biomarker Activity (AID 2282997); details: BioMAP 3C HUVEC, tissue factor biomarker readout; actives raise or lower the signal
Outline: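 HUVEC, 3C system, 24 h post-dose; Tissue Factor by ELISA; bidirectional fit vs DMSO baseline.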

[15] = BSK_3C_uPAR: BioMAP Diversity Plus: 3C Assay for Urokinase-type plasminogen activator receptor (uPAR) Biomarker Activity (AID 2282998); details: BioMAP 3C HUVEC, uPAR biomarker ELISA; actives raise or lower the signal
Outline: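 Cell-surface uPAR on HUVEC (3C system) read by ELISA at 24 h post-treatment, with DMSO as baseline and fitting in both directions. Parallel cultures stained with SRB to flag overt cytotoxicity.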

[16] = BSK_4H_Eotaxin3: BioMAP Diversity Plus: 4H Assay for Eotaxin 3 Biomarker Activity (AID 2283000); details: primary human endothelial cells (HUVEC); actives raise or lower the signal;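 also: CCL26 protein level quantified by ELISA in parallel with SRB cytotoxicity check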
Outline: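 Readout is Eotaxin-3 (CCL26) level by ELISA in primary human umbilical vein endothelial cells harvested 24 h after chemical exposure; activity fitted in both directions against DMSO control.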

[17] = read-out: Intercellular Adhesion Molecule 1 (ICAM1), ICAM1 (gene 3383); experiment: BSK_3C_ICAM1: BioMAP Diversity Plus: 3C Assay for Intercellular Adhesion Molecule 1 (ICAM1) Biomarker Activity (AID 2283003); details: primary human endothelial cells (HUVEC); actives raise or lower the signal
Outline: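 ELISA readout of ICAM1 in human umbilical vein endothelial cells in the 3C system, taken 24 h post-dose. Gain or loss of signal versus DMSO was fitted in both directions, with SRB total-protein staining run in parallel.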

Chain of human Peroxisome Proliferator-activated Receptor delta (PPARd), PPARD (gene 5467) (Q03181 whole entry, looked up, the tested form may be a part): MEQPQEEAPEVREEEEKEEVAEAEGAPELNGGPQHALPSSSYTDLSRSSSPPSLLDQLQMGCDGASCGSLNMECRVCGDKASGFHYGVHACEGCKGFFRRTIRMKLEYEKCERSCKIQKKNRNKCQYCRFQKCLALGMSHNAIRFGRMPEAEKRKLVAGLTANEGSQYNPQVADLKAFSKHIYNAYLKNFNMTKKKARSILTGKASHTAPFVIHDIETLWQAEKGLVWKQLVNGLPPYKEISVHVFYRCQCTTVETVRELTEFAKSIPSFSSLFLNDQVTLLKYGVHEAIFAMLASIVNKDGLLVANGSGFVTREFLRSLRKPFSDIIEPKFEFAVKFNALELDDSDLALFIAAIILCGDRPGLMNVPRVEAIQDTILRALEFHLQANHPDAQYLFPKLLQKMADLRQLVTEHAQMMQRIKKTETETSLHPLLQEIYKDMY
Chain of Cellular tumor antigen p53 (Homo sapiens) (P04637 whole entry, looked up, the tested form may be a part): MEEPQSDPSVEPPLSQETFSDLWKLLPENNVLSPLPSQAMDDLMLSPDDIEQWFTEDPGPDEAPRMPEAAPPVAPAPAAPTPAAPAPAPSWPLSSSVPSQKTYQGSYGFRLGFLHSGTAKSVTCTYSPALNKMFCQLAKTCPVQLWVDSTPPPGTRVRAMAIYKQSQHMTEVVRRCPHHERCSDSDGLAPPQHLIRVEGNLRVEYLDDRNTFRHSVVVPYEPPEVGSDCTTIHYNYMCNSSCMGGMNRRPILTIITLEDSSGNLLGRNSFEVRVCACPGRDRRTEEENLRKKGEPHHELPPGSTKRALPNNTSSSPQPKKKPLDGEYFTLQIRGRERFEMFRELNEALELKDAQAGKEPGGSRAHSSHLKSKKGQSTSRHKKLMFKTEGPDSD
Chain of Myc proto-oncogene protein (Homo sapiens) (P01106 whole entry, looked up): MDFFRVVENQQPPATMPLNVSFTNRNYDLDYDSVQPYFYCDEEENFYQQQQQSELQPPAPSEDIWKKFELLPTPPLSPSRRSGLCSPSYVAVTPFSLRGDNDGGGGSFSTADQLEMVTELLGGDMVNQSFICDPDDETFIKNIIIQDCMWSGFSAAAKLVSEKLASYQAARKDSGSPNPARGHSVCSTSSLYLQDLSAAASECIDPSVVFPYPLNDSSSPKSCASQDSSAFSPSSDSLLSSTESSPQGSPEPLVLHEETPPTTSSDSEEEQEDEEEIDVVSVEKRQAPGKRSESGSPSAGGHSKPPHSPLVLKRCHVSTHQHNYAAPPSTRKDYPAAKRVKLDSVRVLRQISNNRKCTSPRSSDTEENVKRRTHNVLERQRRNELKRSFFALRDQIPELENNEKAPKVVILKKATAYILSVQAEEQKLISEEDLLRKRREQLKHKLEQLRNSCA
Chain of human Peroxisome Proliferator-activated Receptor alpha (PPARa), PPARA (gene 5465) (Q07869 whole entry, looked up): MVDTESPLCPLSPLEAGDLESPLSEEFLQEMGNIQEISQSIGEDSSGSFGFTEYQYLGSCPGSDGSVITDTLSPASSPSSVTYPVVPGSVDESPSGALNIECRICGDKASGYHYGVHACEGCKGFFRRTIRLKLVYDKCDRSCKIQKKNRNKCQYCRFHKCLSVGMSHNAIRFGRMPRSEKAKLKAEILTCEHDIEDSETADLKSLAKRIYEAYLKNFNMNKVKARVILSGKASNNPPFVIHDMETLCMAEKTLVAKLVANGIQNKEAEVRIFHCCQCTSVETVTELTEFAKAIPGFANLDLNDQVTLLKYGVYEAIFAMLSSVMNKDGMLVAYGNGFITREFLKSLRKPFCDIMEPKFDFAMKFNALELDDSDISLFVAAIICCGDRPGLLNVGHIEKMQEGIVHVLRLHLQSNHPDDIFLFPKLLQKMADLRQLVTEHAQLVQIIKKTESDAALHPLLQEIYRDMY
Chain of Nuclear respiratory factor 1 (Homo sapiens) (Q16656 whole entry, looked up): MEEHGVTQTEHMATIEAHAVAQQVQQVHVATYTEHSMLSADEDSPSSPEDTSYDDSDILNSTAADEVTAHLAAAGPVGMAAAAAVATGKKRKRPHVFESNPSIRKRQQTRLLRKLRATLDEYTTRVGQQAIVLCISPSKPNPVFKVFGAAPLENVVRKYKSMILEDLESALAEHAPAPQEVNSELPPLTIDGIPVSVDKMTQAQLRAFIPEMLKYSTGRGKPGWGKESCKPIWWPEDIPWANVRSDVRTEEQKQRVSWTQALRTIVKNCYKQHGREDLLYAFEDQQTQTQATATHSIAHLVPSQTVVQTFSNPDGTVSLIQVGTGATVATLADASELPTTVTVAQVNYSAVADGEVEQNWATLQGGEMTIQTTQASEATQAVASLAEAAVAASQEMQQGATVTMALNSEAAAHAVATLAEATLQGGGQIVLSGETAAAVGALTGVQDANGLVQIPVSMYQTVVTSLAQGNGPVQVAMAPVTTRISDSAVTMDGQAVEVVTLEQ
Chain of Transcriptional activator Myb (Homo sapiens) (P10242 whole entry, looked up): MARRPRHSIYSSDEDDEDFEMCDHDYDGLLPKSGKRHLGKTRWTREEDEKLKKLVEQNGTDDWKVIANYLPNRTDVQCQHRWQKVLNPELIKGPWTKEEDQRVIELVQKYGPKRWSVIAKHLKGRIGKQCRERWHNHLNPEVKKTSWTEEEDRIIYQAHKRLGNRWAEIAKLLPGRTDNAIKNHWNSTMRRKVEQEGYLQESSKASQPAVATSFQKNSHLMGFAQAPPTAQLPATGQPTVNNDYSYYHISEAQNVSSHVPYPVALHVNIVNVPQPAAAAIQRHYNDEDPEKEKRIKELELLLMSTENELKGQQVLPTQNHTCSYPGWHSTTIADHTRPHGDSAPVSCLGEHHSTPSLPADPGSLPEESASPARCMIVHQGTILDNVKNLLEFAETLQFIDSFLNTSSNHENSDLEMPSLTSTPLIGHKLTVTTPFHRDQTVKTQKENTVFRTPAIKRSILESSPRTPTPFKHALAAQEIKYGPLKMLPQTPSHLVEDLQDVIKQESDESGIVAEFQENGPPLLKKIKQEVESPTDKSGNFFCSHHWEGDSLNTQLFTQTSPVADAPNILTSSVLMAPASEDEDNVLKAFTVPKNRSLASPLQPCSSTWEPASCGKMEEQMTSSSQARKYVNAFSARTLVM
Chain of human Retinoic Acid Receptor beta (RARb), RARB (gene 5915) (P10826 whole entry, looked up, the tested form may be a part): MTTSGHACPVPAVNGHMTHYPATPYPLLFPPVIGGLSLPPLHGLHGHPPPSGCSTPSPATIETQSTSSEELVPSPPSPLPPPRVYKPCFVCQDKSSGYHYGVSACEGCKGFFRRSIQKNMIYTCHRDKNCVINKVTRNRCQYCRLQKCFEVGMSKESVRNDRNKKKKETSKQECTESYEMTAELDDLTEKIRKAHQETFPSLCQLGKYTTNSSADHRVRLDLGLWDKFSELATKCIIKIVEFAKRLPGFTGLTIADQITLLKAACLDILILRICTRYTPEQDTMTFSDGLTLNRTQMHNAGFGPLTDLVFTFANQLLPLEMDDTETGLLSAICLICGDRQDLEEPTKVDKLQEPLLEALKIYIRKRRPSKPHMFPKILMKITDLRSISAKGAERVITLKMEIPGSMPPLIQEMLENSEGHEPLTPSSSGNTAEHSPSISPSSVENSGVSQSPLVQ
Chain of Nuclear receptor subfamily 4 group A member 2 (Homo sapiens) (P43354 whole entry, looked up, the tested form may be a part): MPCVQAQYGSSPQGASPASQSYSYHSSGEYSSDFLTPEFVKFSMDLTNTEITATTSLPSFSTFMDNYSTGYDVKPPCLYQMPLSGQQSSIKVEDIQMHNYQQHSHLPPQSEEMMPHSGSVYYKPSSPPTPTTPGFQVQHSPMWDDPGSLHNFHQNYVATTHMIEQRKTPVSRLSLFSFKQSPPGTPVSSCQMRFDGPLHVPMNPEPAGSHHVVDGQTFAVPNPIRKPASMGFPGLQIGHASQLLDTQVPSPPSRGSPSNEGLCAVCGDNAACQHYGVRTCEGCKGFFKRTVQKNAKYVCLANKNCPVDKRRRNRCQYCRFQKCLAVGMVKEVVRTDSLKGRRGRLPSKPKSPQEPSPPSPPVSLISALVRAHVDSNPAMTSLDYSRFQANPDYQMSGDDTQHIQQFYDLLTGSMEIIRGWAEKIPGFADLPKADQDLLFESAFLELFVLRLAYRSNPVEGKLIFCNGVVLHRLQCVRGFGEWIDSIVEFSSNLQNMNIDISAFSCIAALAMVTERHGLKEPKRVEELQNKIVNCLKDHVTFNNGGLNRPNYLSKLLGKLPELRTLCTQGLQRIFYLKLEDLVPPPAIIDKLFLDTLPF

Compound: C=CC#N
- outcome [1]: inactive
- outcome [2]: inactive
- outcome [3]: inactive
- outcome [4]: inactive
- outcome [5]: inactive
- outcome [6]: inactive
- AC50 [7]: 119 µM (active)
- outcome [8]: inactive
- outcome [9]: inactive
- outcome [10]: inactive

Compound: CCC[CH2][Sn]([Cl])([Cl])[Cl]
- outcome [11]: inactive
- outcome [3]: inactive
- outcome [4]: inactive
- outcome [5]: inactive
- outcome [6]: inactive
- AC50 [7]: 5.38 µM (active)
- outcome [8]: inactive
- outcome [9]: inactive

Compound: O=[N+]([O-])c1c(Cl)c(Cl)cc(Cl)c1Cl
- outcome [1]: inactive
- outcome [11]: inactive
- outcome [3]: inactive
- outcome [4]: inactive
- outcome [5]: inactive
- outcome [6]: inactive
- AC50 [7]: 57.3 µM (active)
- outcome [8]: inactive
- outcome [9]: inactive
- outcome [10]: inactive
- outcome [12]: inactive
- outcome [13]: inactive

Compound: CC(C)(OO)c1ccccc1
- outcome [1]: inactive
- outcome [11]: inactive
- outcome [3]: inactive
- outcome [4]: inactive
- outcome [5]: inactive
- outcome [6]: inactive
- outcome [7]: inactive
- outcome [8]: inactive
- outcome [9]: inactive
- outcome [14]: inactive
- outcome [15]: inactive
- outcome [16]: inactive
- outcome [10]: inactive
- outcome [12]: inactive
- outcome [17]: inactive

Compound: O=C(O)CCC(F)(C(F)(F)F)C(F)(F)F
- outcome [14]: inactive
- outcome [15]: inactive
- outcome [17]: inactive

Compound: CCc1ccccc1N
- outcome [1]: inactive
- outcome [11]: inactive
- outcome [3]: inactive
- outcome [4]: inactive
- outcome [7]: inactive
- outcome [8]: inactive
- outcome [10]: inactive

Compound: CC(=O)OC(c1ccccc1)C(Cl)(Cl)Cl (centres undefined)
- outcome [11]: inactive
- outcome [3]: inactive
- outcome [4]: inactive
- outcome [7]: inactive
- outcome [8]: inactive
- outcome [9]: inactive
- outcome [14]: inactive
- outcome [15]: inactive
- outcome [10]: inactive
- outcome [12]: inactive
- outcome [17]: inactive

Compound: CCOC(=O)CP(=O)(OCC)OCC
- outcome [2]: inactive
- outcome [3]: inactive
- outcome [4]: inactive
- outcome [5]: inactive
- outcome [6]: inactive
- outcome [7]: inactive
- outcome [8]: inactive
- outcome [9]: inactive

Compound: CC(Br)C(=O)O (centres undefined)
- outcome [11]: inactive
- outcome [3]: inactive
- outcome [4]: inactive
- outcome [5]: inactive
- outcome [6]: inactive
- outcome [7]: inactive
- outcome [8]: inactive
- outcome [9]: inactive
- outcome [12]: inactive
- outcome [13]: inactive

Compound: COc1cc2c(cc1OC)[C@@]13CCN4CC5=CCO[C@H]6CC(=O)N2[C@H]1[C@H]6[C@H]5C[C@H]43
- outcome [1]: inactive
- outcome [11]: inactive
- outcome [3]: inactive
- outcome [4]: inactive
- outcome [5]: inactive
- outcome [6]: inactive
- outcome [7]: inactive
- outcome [8]: inactive
- outcome [9]: inactive
- outcome [10]: inactive
